In PubChem BioAssay AID1159580 (chemical genetic matrix, 2015):
Among all 5,500 compounds or so, about 2,000 (36%) were called active. About 18% were inconclusive and are not listed. Cut-off read from the data, not from the text of the source: active = normalized growth mostly below about 0.91 (no sharp cut-off); inconclusive = no clear call, values can overlap the other calls; inactive = mostly above about 0.92. The list shows a part of the results.

Experiment: chemical genetic growth profiling, strain panel (AID 1159580);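 note: tested at 20 µM; growth read once vehicle control cultures reached saturation at 30 °C; 1 = growth at the plate median or of vehicle wells; lower values mean less growth of the strain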
Conditions: S. cerevisiae deletion strains, growth OD

Measured: normalized growth

O=C(O)/C=C/C=C/c1ccc2c(c1)OCO2
inactive: locus YHR030C, strain SLT2, stronger effect = lower value 0.899 | locus YHR079C, strain IRE1, stronger effect = lower value 0.884 | locus YJL095W, strain BCK1, stronger effect = lower value 0.897 | locus YJR066W, strain TOR1, stronger effect = lower value 0.873 | locus YLR113W, strain HOG1, stronger effect = lower value 0.958 | locus YNL183C, strain NPR1, stronger effect = lower value 0.886 | locus YOR231W, strain MKK1, stronger effect = lower value 0.893 | locus YPL256C, strain CLN2, stronger effect = lower value 0.945
